Molecules are shown by their SMILES. Inconclusive results are not listed. Active and inactive are the calls of the source. Rule for the calls, unless noted: active = hit-call score of the fitted dose curve at least 0.9, where 1 is the maximum; inactive = score below 0.9.

For test [1], the target named is Paired box protein Pax-6 (Homo sapiens) (UniProt P26367). The test can be described thus: ATG_Pax6_CIS: Attagene CIS-FACTORIAL HepG2 Assay for human Paired Box 6 (PAX6) (AID 2282956). As to conditions: HepG2 CIS-FACTORIAL PAX6 reporter transcription, RNA readout; actives raise or lower the signal. In short, it runs like this:
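Readout: reporter transcript fluorescence after RT-PCR and capillary electrophoresis. Cells: HepG2, transiently transfected with cis-regulated MRTUs. Exposure 24 h. Gain or loss of signal fitted bidirectionally relative to DMSO.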

A short description of test [2]: ATG_PXRE_CIS: Attagene CIS-FACTORIAL HepG2 Assay for human Pregnane X Receptor Element (PXRE) (AID 2282957). To be noted: HepG2 Attagene CIS-FACTORIAL PXRE reporter, mRNA; actives raise or lower the signal. In short, it runs like this:
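After a 24 h chemical incubation, total RNA from transfected HepG2 cells was reverse-transcribed and reporter cDNA amplified, FAM-labeled, HpaI-digested and sized by capillary electrophoresis. DMSO served as baseline for bidirectional curve fitting.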

A short description of test [3]: ATG_PPRE_CIS: Attagene CIS-FACTORIAL HepG2 Assay for human Peroxisome Proliferator-activated Response Element (PPRE) (AID 2282958). To be noted: HepG2 PPRE cis-element reporter, Attagene transcription factor profiling; actives raise or lower the signal. In short, it runs like this:
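Read-out: fluorescent reporter mRNA fragments resolved by capillary electrophoresis after RT-PCR. HepG2 cells carried transiently transfected PPRE-driven cis reporter constructs and were dosed for 24 h; gain or loss of signal fitted relative to DMSO.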

Test [4] in a line: ATG_RORE_CIS: Attagene CIS-FACTORIAL HepG2 Assay for human RAR-related Orphan Receptor Element (RORE) (AID 2282959). To be noted: HepG2 Attagene cis-factorial RORE reporter, mRNA; actives raise or lower the signal. The gist of the method: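 Readout: fluorescent reporter mRNA by RT-PCR plus capillary electrophoresis, 24 h after dosing transfected HepG2 cells. Endogenous transcription factor activity on a cis promoter element is measured. Gain or loss of signal fitted against DMSO.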

A short description of test [5]: ATG_Sox_CIS: Attagene CIS-FACTORIAL HepG2 Assay for human SRY-box transcription factor (SOX) (AID 2282960). As to conditions: HepG2 Attagene cis-factorial SOX reporter, mRNA; actives raise or lower the signal. The gist of the method:
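Read-out: fluorescent RT-PCR products of SOX1-linked reporter transcripts resolved by capillary electrophoresis, fitted bidirectionally against DMSO. Transiently transfected HepG2 cells, 24 h after chemical exposure, endogenous transcription factor activity.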

The target of test [6] is Transcription factor Sp1 (Homo sapiens) (UniProt P08047). The test can be described thus: ATG_Sp1_CIS: Attagene CIS-FACTORIAL HepG2 Assay for human Specificity Protein 1 (Sp1) (AID 2282961). As to conditions: HepG2 Sp1 cis-reporter transcription, actives raise or lower the signal. In short, it runs like this: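 Read-out: fluorescence of 6-FAM-labeled, HpaI-digested RT-PCR products separated by capillary electrophoresis. HepG2 cells carried transfected cis-element reporter units and were exposed to chemicals for 24 h; gain or loss of signal fitted relative to DMSO.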
Chain of Transcription factor Sp1 (Homo sapiens) (P08047 whole entry, looked up): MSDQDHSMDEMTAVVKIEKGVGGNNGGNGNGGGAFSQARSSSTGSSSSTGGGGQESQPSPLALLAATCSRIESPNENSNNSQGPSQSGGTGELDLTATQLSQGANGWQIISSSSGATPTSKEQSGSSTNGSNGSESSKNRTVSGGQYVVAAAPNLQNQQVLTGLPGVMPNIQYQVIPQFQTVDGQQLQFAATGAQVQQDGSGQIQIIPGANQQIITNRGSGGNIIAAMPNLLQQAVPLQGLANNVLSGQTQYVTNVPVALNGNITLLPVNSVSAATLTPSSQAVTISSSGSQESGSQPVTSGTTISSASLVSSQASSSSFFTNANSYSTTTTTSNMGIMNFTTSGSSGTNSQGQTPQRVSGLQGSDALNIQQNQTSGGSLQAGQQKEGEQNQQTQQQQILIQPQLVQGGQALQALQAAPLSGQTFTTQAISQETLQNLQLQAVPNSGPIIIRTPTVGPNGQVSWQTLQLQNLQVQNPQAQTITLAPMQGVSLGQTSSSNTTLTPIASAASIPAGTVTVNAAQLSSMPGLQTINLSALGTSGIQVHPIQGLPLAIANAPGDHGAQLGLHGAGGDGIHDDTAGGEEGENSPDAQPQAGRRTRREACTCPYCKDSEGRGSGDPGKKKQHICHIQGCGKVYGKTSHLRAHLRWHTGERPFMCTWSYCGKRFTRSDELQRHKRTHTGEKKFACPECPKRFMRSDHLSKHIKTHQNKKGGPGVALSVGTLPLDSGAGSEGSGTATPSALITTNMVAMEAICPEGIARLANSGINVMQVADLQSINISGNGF

Test [7] in a line: ATG_SREBP_CIS: Attagene CIS-FACTORIAL HepG2 Assay for human Sterol Regulatory Element Binding (SREBP) (AID 2282962). As to conditions: HepG2 Attagene cis-factorial SREBP reporter, mRNA; actives raise or lower the signal. The gist of the method:
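Readout: fluorescent reporter-transcript peaks resolved by capillary electrophoresis after RT-PCR. Cells were human HepG2 carrying transfected cis-promoter reporter constructs, dosed for 24 h. Gain or loss of signal was fitted against DMSO controls.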

Test [8] deals with Signal transducer and activator of transcription 3 (Homo sapiens) (UniProt P40763). In words: ATG_STAT3_CIS: Attagene CIS-FACTORIAL HepG2 Assay for human Signal Transducer and Activator of Transcription 3 (STAT3) (AID 2282963). To be noted: HepG2, Attagene cis-factorial STAT3 reporter transcription; actives raise or lower the signal. The gist of the method:
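Cis-factorial format: endogenous transcription factors in HepG2 drive transfected reporter units. After 24 h treatment, reporter RNA was reverse-transcribed, amplified, FAM-labelled and HpaI-digested before CE analysis; activity scored in both directions against DMSO.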

The nature of test [9]: ATG_TA_CIS: Attagene CIS-FACTORIAL HepG2 Assay for human TA Basal Promoter (AID 2282964). As to conditions: HepG2 Attagene CIS-factorial TA basal promoter reporter; actives raise or lower the signal. The gist of the method: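 Steps: transfect HepG2 with MRTUs; dose 24 h; isolate RNA, DNase-treat, reverse-transcribe; PCR and FAM-label reporter cDNA; digest with HpaI 2h at 37 C; run capillary electrophoresis. Activity fitted both directions against DMSO.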

The nature of test [10]: ATG_TCF_b_cat_CIS: Attagene CIS-FACTORIAL HepG2 Assay for human T-Cell-Factor with beta-catenin (TCF/b-cat) (AID 2282965). To be noted: HepG2 TCF/beta-catenin cis-reporter transcription, actives raise or lower the signal. In short, it runs like this: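 Measured: reporter mRNA in HepG2 transiently transfected with cis-promoter reporter units, 24 h after chemical addition. Fitting was bidirectional, DMSO as negative control.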

Test [11] is described as follows: ATG_TAL_CIS: Attagene CIS-FACTORIAL HepG2 Assay for human TAL Basal Promoter (AID 2282966).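 Note: background control endpoint measuring basal TAL promoter reporter mRNA not a specific factor.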 To be noted: HepG2 Attagene cis-factorial TAL promoter reporter; actives raise or lower the signal. The gist of the method: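 Basal-promoter background-control endpoint from a multiplexed HepG2 reporter panel. Cells were exposed 24 h, then reporter mRNA was read by RT-PCR/CE fluorescence and fitted in both directions relative to DMSO.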

Test [12] can be described thus: ATG_TGFb_CIS: Attagene CIS-FACTORIAL HepG2 Assay for human Transforming Growth Factor (TGF) (AID 2282967). As to conditions: HepG2 Attagene CIS TGFb reporter, mRNA transcription; actives raise or lower the signal. The gist of the method: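 Cells were dosed for 24 hours, after which total RNA was reverse-transcribed and reporter sequences amplified, labeled and sized by capillary electrophoresis. Activity was fitted in both directions against DMSO.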

Test [13] can be described thus: ATG_VDRE_CIS: Attagene CIS-FACTORIAL HepG2 Assay for human Vitamin D Receptor Element (VDRE) (AID 2282968). As to conditions: HepG2 VDRE cis-reporter transcription, actives raise or lower the signal. In short, it runs like this: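 Measures endogenous factor activity through cis-element-driven reporter transcripts in transiently transfected HepG2. Cells are treated 24 h; reporter mRNA is quantified by RT-PCR and capillary electrophoresis; fitting is bidirectional.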

Test [14] deals with Nuclear receptor subfamily 1 group I member 3 (Homo sapiens) (UniProt Q14994). The test can be described thus: ATG_CAR_TRANS: Attagene TRANS-FACTORIAL HepG2 Assay for human Constitutive Androstane Receptor (CAR) (AID 2282969; active = hit-call score of the fitted dose curve at least 0.9, where 1 is the maximum;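 note: activators raise reporter mRNA above DMSO so AC50 marks induction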). To be noted: HepG2 Attagene TRANS-FACTORIAL CAR reporter. In short, it runs like this:
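Signal is reporter mRNA induction relative to DMSO, measured 24 h after dosing by RT-PCR with fluorescent primer extension and capillary electrophoresis. Human HepG2 liver cells carried transiently transfected chimeric NR-Gal4/GAL4-UAS reporter constructs.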

The target of test [15] is Estrogen receptor (Homo sapiens) (UniProt P03372). The test can be described thus: ATG_ERa_TRANS: Attagene TRANS-FACTORIAL HepG2 Assay for human Estrogen Receptor alpha (ERa) (AID 2282970; active = hit-call score of the fitted dose curve at least 0.9, where 1 is the maximum). As to conditions: HepG2 Attagene TRANS ERa GAL4 reporter, mRNA. In short, it runs like this:
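Gal4-fusion ERa transactivation, measured as reporter transcript level in transiently transfected HepG2 cells. Exposure 24 h; RT-PCR plus capillary electrophoresis with fluorescence detection.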

Test [16] deals with X-box-binding protein 1 (Homo sapiens) (UniProt P17861). In words: ATG_Xbp1_CIS: Attagene CIS-FACTORIAL HepG2 Assay for human X-box Binding Protein 1 (XBP1) (AID 2282972). To be noted: HepG2 XBP1 cis-element reporter, Attagene multiplex; actives raise or lower the signal. In short, it runs like this: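 Read-out: fluorescent reporter mRNA fragments resolved by capillary electrophoresis after RT-PCR. Human HepG2 liver cells carried transfected cis-promoter reporter units and were exposed to chemicals for 24 hours. Gain or loss of signal fitted relative to DMSO baseline.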
Chain of X-box-binding protein 1 (Homo sapiens) (P17861 whole entry, looked up, the tested form may be a part): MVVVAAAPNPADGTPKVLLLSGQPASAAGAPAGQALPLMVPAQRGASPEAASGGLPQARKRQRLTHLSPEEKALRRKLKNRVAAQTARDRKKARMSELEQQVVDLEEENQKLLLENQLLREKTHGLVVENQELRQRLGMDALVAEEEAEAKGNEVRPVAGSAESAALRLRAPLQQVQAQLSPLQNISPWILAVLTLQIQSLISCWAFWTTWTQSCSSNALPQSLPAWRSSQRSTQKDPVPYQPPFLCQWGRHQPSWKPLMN

Test [17] deals with Estrogen-related receptor gamma (Homo sapiens) (UniProt P62508). In words: ATG_ERRg_TRANS: Attagene TRANS-FACTORIAL HepG2 Assay for human Estrogen-Related Receptor gamma (ERRg) (AID 2282977; active = hit-call score of the fitted dose curve at least 0.9, where 1 is the maximum;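 note: hits increase reporter signal over DMSO so potencies reflect activators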). As to conditions: HepG2 Attagene TRANS reporter, ERRg transactivation. In short, it runs like this:
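Readout: fluorescent reporter-mRNA fragments resolved by capillary electrophoresis after RT-PCR and HpaI cut. Cells: transiently transfected HepG2 carrying GAL4-UAS reporters driven by exogenous NR-Gal4 chimeras, dosed 24 h. Activity fitted upward relative to DMSO baseline.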

Test [18] is described as follows: ATG_M_19_TRANS: Attagene TRANS-FACTORIAL HepG2 Assay for M19 Transcription Factor (Internal Marker) (AID 2282974; active = hit-call score of the fitted dose curve at least 0.9, where 1 is the maximum). As to conditions: HepG2 Attagene TRANS-FACTORIAL M19 internal marker reporter. In short, it runs like this:
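24 h chemical exposure of transiently transfected HepG2 (MRTU library). RNA → oligo(dT) RT → PCR → 6-FAM labelling → HpaI cut → CE fluorescence. Positive-direction fit vs DMSO baseline; background internal-marker readout.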

Test [19] can be described thus: ATG_GAL4_TRANS: Attagene TRANS-FACTORIAL HepG2 Assay for GAL4 (Internal Marker) (AID 2282976; active = hit-call score of the fitted dose curve at least 0.9, where 1 is the maximum). To be noted: HepG2 Attagene TRANS GAL4 internal marker reporter. In short, it runs like this: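 Background-control readout: GAL4-UAS reporter transcript in transiently transfected HepG2 cells after 24 h compound exposure. Measured by RT-PCR, 6-FAM primer extension, HpaI digest and capillary electrophoresis; gain-of-signal fit versus DMSO.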

Chain of Paired box protein Pax-6 (Homo sapiens) (P26367 whole entry, looked up): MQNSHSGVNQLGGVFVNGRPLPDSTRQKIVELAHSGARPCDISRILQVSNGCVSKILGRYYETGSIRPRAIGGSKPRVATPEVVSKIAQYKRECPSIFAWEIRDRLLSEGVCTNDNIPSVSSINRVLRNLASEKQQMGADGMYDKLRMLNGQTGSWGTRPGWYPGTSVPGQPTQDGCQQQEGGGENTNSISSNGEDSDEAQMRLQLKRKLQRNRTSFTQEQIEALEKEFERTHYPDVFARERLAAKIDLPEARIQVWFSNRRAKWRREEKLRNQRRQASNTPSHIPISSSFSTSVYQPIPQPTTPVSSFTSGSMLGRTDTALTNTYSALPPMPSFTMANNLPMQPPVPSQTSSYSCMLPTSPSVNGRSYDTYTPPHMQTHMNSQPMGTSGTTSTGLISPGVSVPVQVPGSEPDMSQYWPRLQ
Chain of Signal transducer and activator of transcription 3 (Homo sapiens) (P40763 whole entry, looked up): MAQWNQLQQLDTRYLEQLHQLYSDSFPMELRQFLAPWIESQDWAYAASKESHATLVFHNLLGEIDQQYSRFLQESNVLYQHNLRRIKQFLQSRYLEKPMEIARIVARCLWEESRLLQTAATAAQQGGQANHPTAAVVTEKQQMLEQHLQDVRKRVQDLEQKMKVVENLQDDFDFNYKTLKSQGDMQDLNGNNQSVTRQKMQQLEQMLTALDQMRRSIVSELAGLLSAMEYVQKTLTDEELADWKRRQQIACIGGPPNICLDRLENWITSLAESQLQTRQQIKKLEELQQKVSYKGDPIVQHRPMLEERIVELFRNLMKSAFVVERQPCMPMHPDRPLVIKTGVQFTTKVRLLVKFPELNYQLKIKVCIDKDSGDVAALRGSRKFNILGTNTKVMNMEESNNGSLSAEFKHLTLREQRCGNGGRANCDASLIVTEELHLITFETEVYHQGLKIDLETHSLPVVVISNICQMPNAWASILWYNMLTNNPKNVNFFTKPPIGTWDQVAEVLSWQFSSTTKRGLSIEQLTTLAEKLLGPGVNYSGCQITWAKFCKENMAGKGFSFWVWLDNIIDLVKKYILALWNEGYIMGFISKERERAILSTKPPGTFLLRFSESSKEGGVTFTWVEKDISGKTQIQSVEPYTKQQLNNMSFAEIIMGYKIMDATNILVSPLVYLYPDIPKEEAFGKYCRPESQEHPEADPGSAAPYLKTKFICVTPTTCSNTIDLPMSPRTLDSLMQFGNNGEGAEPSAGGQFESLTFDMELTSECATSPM
Chain of Estrogen-related receptor gamma (Homo sapiens) (P62508 whole entry, looked up, the tested form may be a part): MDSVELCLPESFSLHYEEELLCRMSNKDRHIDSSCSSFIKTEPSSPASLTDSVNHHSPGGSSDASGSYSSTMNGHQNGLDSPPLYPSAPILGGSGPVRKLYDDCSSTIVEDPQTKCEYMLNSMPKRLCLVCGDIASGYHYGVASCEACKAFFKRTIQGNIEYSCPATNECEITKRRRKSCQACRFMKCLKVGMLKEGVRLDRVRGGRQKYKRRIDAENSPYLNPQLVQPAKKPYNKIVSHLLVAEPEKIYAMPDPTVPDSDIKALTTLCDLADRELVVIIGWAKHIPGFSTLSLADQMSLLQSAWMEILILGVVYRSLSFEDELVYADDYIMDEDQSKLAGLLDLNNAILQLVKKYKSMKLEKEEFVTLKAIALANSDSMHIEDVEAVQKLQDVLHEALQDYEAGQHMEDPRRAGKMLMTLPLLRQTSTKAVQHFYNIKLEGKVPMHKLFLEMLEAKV
Chain of Estrogen receptor (Homo sapiens) (P03372 whole entry, looked up, the tested form may be a part): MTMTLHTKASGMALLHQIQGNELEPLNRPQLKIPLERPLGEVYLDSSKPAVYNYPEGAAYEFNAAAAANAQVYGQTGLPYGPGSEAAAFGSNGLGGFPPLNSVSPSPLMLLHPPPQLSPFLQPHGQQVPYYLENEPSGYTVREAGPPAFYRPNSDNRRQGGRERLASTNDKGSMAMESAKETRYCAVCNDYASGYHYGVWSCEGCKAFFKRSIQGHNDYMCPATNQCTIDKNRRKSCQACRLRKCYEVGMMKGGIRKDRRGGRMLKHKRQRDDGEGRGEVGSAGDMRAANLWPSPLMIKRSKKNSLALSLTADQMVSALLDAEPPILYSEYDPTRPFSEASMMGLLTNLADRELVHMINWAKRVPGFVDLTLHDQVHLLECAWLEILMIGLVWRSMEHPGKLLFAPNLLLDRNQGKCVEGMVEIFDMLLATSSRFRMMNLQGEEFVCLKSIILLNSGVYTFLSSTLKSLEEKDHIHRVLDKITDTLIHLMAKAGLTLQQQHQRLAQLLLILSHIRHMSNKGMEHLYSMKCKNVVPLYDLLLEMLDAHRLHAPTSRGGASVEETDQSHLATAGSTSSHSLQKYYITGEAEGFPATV
Chain of Nuclear receptor subfamily 1 group I member 3 (Homo sapiens) (Q14994 whole entry, looked up, the tested form may be a part): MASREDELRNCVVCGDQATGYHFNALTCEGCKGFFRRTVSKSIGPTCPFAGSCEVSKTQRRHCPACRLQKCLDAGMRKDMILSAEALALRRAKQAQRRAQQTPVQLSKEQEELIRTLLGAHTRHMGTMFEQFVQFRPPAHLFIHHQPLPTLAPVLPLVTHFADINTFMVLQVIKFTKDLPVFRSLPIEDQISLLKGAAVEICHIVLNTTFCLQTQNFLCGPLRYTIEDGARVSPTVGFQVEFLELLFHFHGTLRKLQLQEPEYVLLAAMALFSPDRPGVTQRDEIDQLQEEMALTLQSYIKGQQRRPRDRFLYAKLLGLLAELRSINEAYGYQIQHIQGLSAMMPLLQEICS

The term AC50 denotes the concentration at which the activity in the assay is half-maximal. For the compound `CCCCCCCCOC(=O)c1cc(O)c(O)c(O)c1`, the call in test [1], in test [3], in test [4], in test [5], in test [6] and in test [7] was inactive. The outcome in test [8], in test [9], in [10], in test [11], in test [12] and in [13] was inactive. In addition, the compound was classed as inactive in [14] and in test [16]. Also, the AC50 was 11.1 µM (active) in test [2] and 20 µM (active) in [15].

As for `CN(C[C@@H](CC[N+]12CCC(C3CCCCC3)(CC1)CC2)c1ccc(Cl)c(Cl)c1)C(=O)c1cc(C(F)(F)F)cc(C(F)(F)F)c1`, the call in test [1], in test [2], in test [4], in test [5], in test [6] and in [7] was inactive. For the same compound, the compound was called inactive in test [8], in [9], in test [10], in [11], in test [12] and in [13]. The call in test [14], in test [15], in test [16] and in test [17] was inactive.

Regarding `COc1ccc2cc(S(=O)(=O)N[C@H](CC(=O)N[C@H](Cc3ccc(CN4[C@H](C)CCC[C@@H]4C)cc3)C(=O)N(C)C(C)C)c3ccc4c(c3)OCO4)ccc2c1`, the compound was called inactive in [1], in test [2], in test [3], in test [4], in [5] and in test [6]. Besides, the outcome in test [8], in test [11], in test [12], in [13], in test [18] and in test [19] was inactive. Also, the AC50 in [7] is 0.564 µM (active); in [9], 11 µM (active); in test [10], 11.2 µM (active); in [15] it was 11 µM (active); in test [16], 11 µM (active).

Turning to `O=c1ccc2ccccc2o1`, the outcome in [1], in [2], in test [4], in [5], in [6] and in test [7] was inactive. Moreover, the compound was classed as inactive in test [8], in test [9], in test [10], in test [11], in test [12] and in test [15]. The call in test [16] and in [19] was inactive.

On to `COCC(C)OCC(C)OCC(C)O` (stereo not given), for which the compound was classed as inactive in test [1], in test [2], in test [3], in test [4], in test [5] and in test [6]. Moreover, the result in [7], in [8], in [9], in [10], in test [11] and in [12] was inactive. The compound was classed as inactive in test [13], in test [15], in [16] and in test [17].

With `CCO[Si](CCCNC(N)=O)(OCC)OCC`, the result in test [1], in [2], in test [3], in test [4], in test [5] and in test [6] was inactive. Further, the compound was called inactive in [7], in test [8], in [9], in test [10], in test [11] and in test [12]. The result in [13], in test [15], in test [16], in test [19] and in test [17] was inactive.

In the case of `CC(C)(C)c1csc(-c2cc3cc(OCc4ccccc4CC(=O)O)ccc3o2)n1`, the AC50 in test [1] is 7.32 µM (active); in [3], 33.4 µM (active); in [7], 6.91 µM (active); in test [9], 6.62 µM (active); in test [13], 14.1 µM (active); in test [16], 50.2 µM (active). For the same compound, the outcome in [2], in test [5], in test [6], in [8], in test [10] and in test [11] was inactive. In addition, the call in test [12] and in [15] was inactive.

The record behind these values is PubChem BioAssay (EPA / NIEHS).
